The text below walks through data of PubChem BioAssay AID743171 (National Center for Advancing Translational Sciences (NCATS), 2013).

Values joined by “and” are separate entries in the source; they are usually repeats but may differ in a detail not shown here. Equal entries are not always repeated. Inconclusive results are not listed. Active and inactive are the calls of the source. Calls come from the whole dose curve; as a rule, active = well fitted inhibition curve with a large enough effect; inconclusive = small, poorly fitted or top-dose-only effect; inactive = flat fitted curve, though single readings scatter.

In the experiment the target is 15-hydroxyprostaglandin dehydrogenase [NAD(+)] (Homo sapiens) (UniProt P15428). Kind of experiment: Extended Characterization of HPGD Inhibitors: Activity in Primary Assay (HPGD). To be noted: recombinant HPGD, NADH fluorescence, PGE2 substrate. The text has this:
The central role of HPGD is to inactivate prostaglandins such as prostaglandin E2 (PGE2) or prostaglandin D2 (PGD2). These prostaglandins are involved in a number of processes, including inflammation, differentiation, and cellular signaling, which makes HPGD an important target for pharmacological intervention. Inhibition of 15-PGDH (HPGD) activity was screened by utilizing prostaglandin as an electron donor and NAD+ as an electron acceptor/cofactor. An increase in the fluorescence intensity due to conversion of NAD+ to NADH was used to measure the enzyme activity. All compounds were screened using a qHTS approach, where compounds are assayed using at least seven concentrations to generate concentration-response curves for every compound. Briefly, qHTS uses an inter-plate dilution method where the first plate contains the highest concentration of a set of compounds in DMSO, while subsequent plates contain the same compounds in the same well locations, but at successive lower concentrations. NIH Chemical Genomics Center [NCGC] NIH Molecular Libraries Probe Centers Network [MLPCN] MLPCN Grant: MH084681 Assay Submitter (PI): Structural Genomics Consortium
Three uL of enzyme (20 nM final concentration) were dispensed to 1536-well Greiner black solid bottom plates. Compounds (23 nL) were transferred via Kalypsys PinTool. The plates were incubated for 15 min at room temperature, and then 1 uL of substrate/cofactor solution (Substrate/cofactor solution: 1 mM NAD+ and 30 uM prostaglandin (Sigma, prostaglandin E2, #P5640)) were added to start the reaction. The plates were immediately transferred to and read 4 times every 30 seconds on a ViewLux High-throughput CCD imager (Perkin-Elmer) using 340 nm excitation and 450 nm emission fluorescence protocol. The fluorescence intensity difference between the last and the first time points, normalized against controls, was used to compute reaction progress.

Chain of 15-hydroxyprostaglandin dehydrogenase [NAD(+)] (Homo sapiens) (P15428 whole entry, looked up): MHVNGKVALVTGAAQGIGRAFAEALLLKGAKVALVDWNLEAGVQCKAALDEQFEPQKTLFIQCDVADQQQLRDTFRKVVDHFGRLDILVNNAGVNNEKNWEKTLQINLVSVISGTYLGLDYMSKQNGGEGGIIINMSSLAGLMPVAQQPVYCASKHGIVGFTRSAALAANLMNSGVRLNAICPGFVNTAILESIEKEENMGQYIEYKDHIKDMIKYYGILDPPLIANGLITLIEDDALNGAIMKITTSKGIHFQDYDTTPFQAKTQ

On to `Cc1cc(-c2nnc3n2CCCCC3)c(C)n1-c1ccc(C(C)(C)C)cc1`, for which the Potency was 85.7 nM (active) and 136 nM (active). Take `COc1ccc(-n2c(C)cc(-c3nnc4n3CCCCC4)c2C)cc1`: the Potency was 85.7 nM (active). As for `Cc1cccc(-n2cnc3cc(C(=O)N4CCCC(C)C4)ccc32)c1` (stereo not given), the Potency was 21.5 nM (active). In the case of `Cc1cc(-c2nnc3n2CCCCC3)c(C)n1-c1ccc(Cl)cc1` it was 38.3 nM (active); in that of `Cc1cc(-c2nnc3n2CCCCC3)c(C)n1-c1cccnc1`, 271 nM (active).
